These results are taken from the supplement of paper PMC10127200.

Holding throughout (assay): Euclidean distance of Cell Painting phenotypic profile (signed KS, 77 features) to DMSO centroid (dimensionless distance); 5 or 10 uM (library dependent); higher = stronger phenotypic change vs DMSO (phenoactivity)
Common to all, as to conditions: 48 h

One assay deals with 786-O. The procedure, abridged:
(§1)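 Harmony extracted 77 features from 20X confocal images (9 fields/well) of stained cells, scoring each as a signed Kolmogorov-Smirnov statistic against same-plate vehicle wells. The cells, five cancer lines and a healthy fibroblast line, had received library compounds for 48 h at 10 or 5 uM depending on library, with 0.1% DMSO final. Phenoactivity is the Euclidean distance from each plate-position-corrected, correlation-weighted, top-dose replicate-averaged profile to the median vehicle profile.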

For another assay, the system named is A549. In short, it runs like this:
as §1

The subject of another assay is DU145. In short, it runs like this:
as §1

Another assay has as its system FB. The procedure, abridged: as §1
The subject of the next assay is HEPG2. The procedure, abridged:
as §1

The test system of a further assay is OVCAR4. In short, it runs like this: as §1

Each structure is given as a SMILES string. Structures can show the parent of a compound that is named as a salt.

Consider `O=C(O)CC(O)(CC(=O)O)C(=O)O` [Citric acid], for which the Euclidean distance with 786-O worked out at 0.88; with A549, 0.725; in the assay on DU145 it was 1.02; in the assay on FB, 0.899; with HEPG2, 0.774; with OVCAR4, 0.991.

As to `Nc1n[n+]([O-])c2ccccc2[n+]1[O-]` [Tirapazamine], the Euclidean distance worked out at 2.03 with 786-O; 1.01 in the assay on A549; 0.984 in the assay on DU145; 2.3 in the assay on FB; 2.21 with HEPG2; 1.52 in the assay with OVCAR4.

`COc1nccnc1NS(=O)(=O)c1ccc(N)cc1` [Sulfalene(SMPZ)]: the Euclidean distance with 786-O worked out at 0.789; in the assay on A549, 1.44; with DU145, 1.18; in the assay on FB, 1.41; in the assay on HEPG2 it was 0.406; in the assay on OVCAR4, 0.917.

As to `C[C@H](CS)C(=O)N1CCC[C@H]1C(=O)O` [Captopril], the Euclidean distance turned out to be 1.01 in the assay on 786-O; 1.13 in the assay on A549; 0.669 in the assay on DU145; 0.971 in the assay with FB; 2.08 in the assay on HEPG2; 0.714 with OVCAR4.

`Cc1c(C(=O)Nc2ccc(N3C[C@@H](C)O[C@@H](C)C3)nc2)cccc1-c1ccc(OC(F)(F)F)cc1` [LDE225 (NVP-LDE225.Erismodegib)]: the Euclidean distance with 786-O came out at 0.757; in the assay with A549 it was 1.2; with DU145, 0.747; in the assay on FB, 0.782; in the assay with HEPG2, 1.4; with OVCAR4, 1.38.

For the compound `CC[C@]1(O)C[C@H]2CN(CCc3c([nH]c4ccccc34)[C@@](C(=O)OC)(c3cc4c(cc3OC)N(C=O)[C@H]3[C@@](O)(C(=O)OC)[C@H](OC(C)=O)[C@]5(CC)C=CCN6CC[C@]43[C@@H]65)C2)C1` [Vincristine], the Euclidean distance in the assay with 786-O is 3.12; in the assay with A549 it was 2.61; with DU145, 4.78; in the assay with FB, 3.47; in the assay with HEPG2, 3.99; in the assay with OVCAR4 it was 2.86.

As for `CC[C@H](C)[C@@H]1NC(=O)[C@H](Cc2ccc(O)cc2)NC(=O)[C@@H](N)CSSC[C@@H](C(=O)N2CCC[C@H]2C(=O)N[C@@H](CC(C)C)C(=O)NCC(N)=O)NC(=O)[C@H](CC(N)=O)NC(=O)[C@H](CCC(N)=O)NC1=O` [Oxytocin (Syntocinon)], the Euclidean distance in the assay with 786-O was 1.83; in the assay on A549, 1.77; with DU145 it was 0.912; in the assay on FB, 1.41; in the assay with HEPG2 it was 0.745; in the assay with OVCAR4, 0.928.

Consider `COc1cc2nccc(Oc3ccc(NC(=O)Nc4cc(C)on4)c(Cl)c3)c2cc1OC` [Tivozanib (AV-951)], for which the Euclidean distance was determined as 2.03 in the assay with 786-O; 2.81 in the assay with A549; 1.83 in the assay on DU145; 2.67 with FB; 2.21 in the assay on HEPG2; 2.39 in the assay on OVCAR4.

Consider `CCC(=O)NS(=O)(=O)c1ccc(-c2c(-c3ccccc3)noc2C)cc1` [Parecoxib Sodium], for which the Euclidean distance was 0.662 with 786-O; 0.521 with A549; 0.541 in the assay with DU145; 0.844 in the assay on FB; 0.676 in the assay on HEPG2; 0.905 in the assay on OVCAR4.

Take `CCCCCNC(=N)N/N=C/c1c[nH]c2ccc(OC)cc12` [Tegaserod Maleate]: the Euclidean distance stood at 5.85 with 786-O; 4.48 in the assay on A549; 5.39 in the assay with DU145; 6.34 with FB; 4.98 with HEPG2; 5.08 in the assay with OVCAR4.

Take `CN1CCc2cc3c(cc2C(=O)Cc2ccc4c(c2C1)OCO4)OCO3` [Protopine]: the Euclidean distance in the assay with 786-O was determined as 0.844; in the assay on A549, 1.36; in the assay with DU145, 0.606; in the assay with FB, 0.616; in the assay with HEPG2, 1.3; with OVCAR4, 1.68.

With `Nc1ccc(S(=O)(=O)Nc2ccnn2-c2ccccc2)cc1` [Sulfaphenazole], the Euclidean distance was 0.816 in the assay with 786-O; 0.571 in the assay on A549; 1.03 in the assay on DU145; 0.58 in the assay with FB; 0.469 in the assay with HEPG2; 1.26 in the assay with OVCAR4.

Consider `O=C(Nc1ccc(S(=O)(=O)Nc2ccccc2Cl)c(Cl)c1)c1ccccn1`, for which the Euclidean distance was found to be 0.876 in the assay on 786-O; 0.81 in the assay with A549; 0.6 in the assay on DU145; 0.594 with FB; 0.744 with HEPG2; 0.782 in the assay on OVCAR4.

`CCC[S+]([O-])c1ccc2[nH]c(NC(=O)OC)nc2c1` (stereo not drawn) [Albendazole Oxide]: the Euclidean distance was determined as 1.29 in the assay with 786-O; 1.23 in the assay on A549; 0.768 in the assay with DU145; 0.918 in the assay on FB; 0.943 in the assay on HEPG2; 1.26 in the assay with OVCAR4.

Regarding `CC[C@H]1OC(=O)C[C@@H](O)[C@H](C)[C@@H](O[C@@H]2O[C@H](C)[C@@H](O[C@H]3C[C@@](C)(O)[C@@H](O)[C@H](C)O3)[C@H](N(C)C)[C@H]2O)[C@@H](CC=O)C[C@@H](C)C(=O)/C=C/C(C)=C/[C@@H]1CO[C@@H]1O[C@H](C)[C@@H](O)[C@@H](OC)[C@H]1OC` [Tylosin], the Euclidean distance in the assay with 786-O was 0.535; with A549, 1.08; with DU145, 0.612; in the assay with FB it was 0.794; with HEPG2, 0.42; with OVCAR4, 0.917.

As to `CC(C(=O)O)c1ccc2c(c1)Cc1cccnc1O2` (stereo not drawn) [Pranoprofen], the Euclidean distance with 786-O was found to be 1.12; with A549, 0.714; in the assay on DU145, 1.29; with FB, 1.04; in the assay on HEPG2, 0.599; in the assay on OVCAR4 it was 0.996.

Turning to `C[C@H](NC(=O)[C@@H](O)c1cc(F)cc(F)c1)C(=O)N[C@@H]1C(=O)N(C)c2ccccc2-c2ccccc21`, the Euclidean distance with 786-O was 1.22; in the assay on A549, 1.36; in the assay with DU145 it was 1.05; in the assay with FB, 0.939; in the assay on HEPG2 it was 0.864; in the assay with OVCAR4, 1.42.

For `Cc1cccc(C)c1OCC(C)N` (stereo not drawn) [Mexiletine HCl], the Euclidean distance in the assay with 786-O turned out to be 0.988; with A549, 0.742; in the assay on DU145, 0.639; in the assay with FB, 1.07; in the assay on HEPG2 it was 0.966; in the assay with OVCAR4 it was 0.836.

With `Cc1nc(Nc2ncc(C(=O)Nc3c(C)cccc3Cl)s2)cc(N2CCN(CCO)CC2)n1` [Dasatinib hydrochloride], the Euclidean distance in the assay with 786-O turned out to be 3.83; with A549, 4.46; in the assay on DU145, 4.71; in the assay on FB it was 3.53; with HEPG2 it was 2.21; in the assay with OVCAR4, 4.45.

In the case of `Cc1cn(-c2cc(NC(=O)c3ccc(C)c(Nc4nccc(-c5cccnc5)n4)c3)cc(C(F)(F)F)c2)cn1` [Nilotinib hydrochloride], the Euclidean distance with 786-O worked out at 2.28; with A549, 4.11; in the assay on DU145 it was 3.01; in the assay with FB, 1.85; with HEPG2 it was 3.37; in the assay with OVCAR4 it was 3.14.

Consider `NC(=O)c1ccc(OCCCN2CC3CCCC3C2)cc1` (stereo not drawn), for which the Euclidean distance in the assay on 786-O came to 1.32; in the assay with A549, 1.16; in the assay with DU145, 1.39; with FB, 1.36; with HEPG2 it was 0.495; in the assay on OVCAR4 it was 1.23.

As to `CCCN(CCc1cccs1)[C@H]1CCc2c(O)cccc2C1` [Rotigotine], the Euclidean distance with 786-O worked out at 0.962; with A549, 0.896; with DU145 it was 0.662; in the assay with FB it was 0.9; in the assay with HEPG2 it was 0.437; in the assay with OVCAR4, 0.97.

Turning to `FCOC(C(F)(F)F)C(F)(F)F` [Sevoflurane], the Euclidean distance turned out to be 1.15 in the assay with 786-O; 0.865 in the assay on A549; 0.847 in the assay on DU145; 0.867 with FB; 0.827 in the assay on HEPG2; 1.51 in the assay on OVCAR4.
